Values joined by “and” are separate entries in the source; they are usually repeats but may differ in a detail not shown here. Equal values may be shown once. Out of some 360,000 compounds screened, about 11,000 (3.1%) were called active. Inconclusive results (about 4%) are left out. Calls follow the shape of the dose curve; as a rule, active = well fitted inhibition curve with a large enough effect; inconclusive = small, poorly fitted or top-dose-only effect; inactive = no such curve, though single readings can be large or run the other way. Shown is part of a subset that was picked to be rich in actives.
Molecular target: Schistosoma mansoni thioredoxin glutathione reductase (TGR) (UniProt Q962Y6)
Assay: qHTS Assay for the Inhibitors of Schistosoma Mansoni Peroxiredoxins; also: nearly all actives have a fitted effect of over 60% in size
Settings: purified TGR, DTNB reduction, TNB absorbance 405 nm; series mostly up to 114 µM; activity change, negative = inhibition: at the top concentration
In short: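 First, TGR (20 nM dispensed) and NADPH were mixed with compound. Second, a 15 min room-temperature incubation followed. Third, further NADPH and then DTNB were added to start the reaction. Finally, TNB absorbance was monitored kinetically.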
% is scaled to controls: 0 for no effect and ±100 for the full control effect; potency is read from the fitted curve at half-maximal effect.

Row | Structure (SMILES) | activity change, negative = inhibition | Potency
1 | CCOC(=O)c1c(S(=O)(=O)N2CCCC(C(=O)NCc3cccc(C)c3)C2)c(C)n(C)c1C (centres undefined) | 7.51% (inactive) | 
2 | N#C/C(=C\c1cccc(F)c1)c1nc(-c2cc3c(ccc4ccccc43)oc2=O)cs1 | 6.2% (inactive) | 
3 | CN(C)N=Nc1ccc2nc[nH]c2c1 |  | 39.8 µM (active)
4 | COc1ccc(C2=CC(c3ccccc3Cl)n3nc(-c4ccc(Cl)cc4)nc3N2)cc1 (centres undefined) | -0.964% (inactive) | 
5 | CC(C)(CCl)C(=O)Nc1ccc(Sc2ccc(F)cc2)cc1 | 0% (inactive) | 
6 | O=C(CSc1nc(-c2ccco2)cc(C(F)(F)F)n1)N1CCc2ccccc2C1 |  | 11.2 µM (active)
7 | N#CCCN1CCN(S(=O)(=O)c2ccc(S(=O)(=O)N3CCCC3)cc2)CC1 | 5.99% (inactive) | 
8 | COc1cccc(CNC(=O)C2CCN(S(=O)(=O)c3ccc4c(ccn4C)c3)CC2)c1 | -1.19% (inactive) | 
9 | Cc1ccc(Cl)cc1NC(=O)NC1COc2ccccc2C1 (centres undefined) | 2.72% (inactive) | 
10 | CNC(=S)N/N=C/c1ccc(OCc2ccccc2)c(Br)c1 | -6.28% (inactive) | 
11 | CCOc1ccc(OCC)c(NS(=O)(=O)c2ccc3[nH]c(=O)ccc3c2)c1 | 5.65% (inactive) | 
12 | CC(C)(C)Nc1c(-c2cccs2)nc2ccccn12 |  | 50.1 µM (active)
13 | CN(c1ccccc1)S(=O)(=O)c1ccc(Cl)c(C(=O)OCC(N)=O)c1 | 6.88% (inactive) | 
14 | O=C(NC1CCCCC1)c1ccc(-c2ccc(Cl)cc2)o1 |  | 35.5 µM (active)
15 | COc1ccc(C(C)=O)cc1CSc1nc2nc(C)cc(C)n2n1 |  | 39.8 µM (active)
16 | COc1ccc(OC)c(NC(=O)CSC2=Nc3ccccc3C3=NC(CC(=O)NCCc4ccccc4)C(=O)N23)c1 (centres undefined) | -2.58% (inactive) | 
17 | Cc1cccc(C(=O)Nc2ccc(S(=O)(=O)N3CCCCC3c3cccnc3)cc2)c1 (centres undefined) | 11.3% (inactive) | 
18 | S=C(NCc1ccc2c(c1)OCO2)NCc1ccco1 |  | 35.5 µM (active)
19 | O=c1cc(CO)oc(C(Nc2cccc(C(F)(F)F)c2)c2ccccn2)c1O (centres undefined) |  | 11.2 µM (active)
20 | N#Cc1ccccc1Cn1cnc2nc3c(cc2c1=O)CCCC3 | -3.23% (inactive) | 
21 | Cc1ccc(C(=O)N/C(=C\c2ccco2)C(=O)NC2CCS(=O)(=O)C2)cc1 (centres undefined) |  | 31.6 µM (active)
22 | Cc1ccc(NC(=O)c2oc3ccccc3c2NC(=O)Cc2cccs2)cc1 | -1.38% (inactive) | 
23 | Cc1ccc2cccc(NC(=O)c3cccc4ccccc34)c2n1 | -0.566% (inactive) | 
24 | CCOc1cc(C(=O)Nc2nnc3n2CCS3)cc(OCC)c1OCC | 8.04% (inactive) | 
25 | CCn1c(SCC(=O)Nc2nccs2)nnc1-c1ccco1 | -7.64% (inactive) | 

Row | Structure (SMILES) | activity change, negative = inhibition | Potency
26 | O=C(CCN1CCCCC1)NCC(=O)Nc1ccc(Br)cc1C(=O)c1ccccc1 | -5.15% (inactive) | 
27 | Cc1ccc(CCNC(=O)c2ccc3c(c2)nc2n3CCC(C)C2)cc1 (centres undefined) | -6.81% (inactive) | 
28 | CCN(C(=O)CSc1nnc(C)n2c1cc1occc12)c1ccccc1 | -20% (inactive) | 
29 | O=C(COC(=O)c1cccs1)NCc1cccs1 | 0.591% (inactive) | 
30 | COc1ccccc1NC(=O)c1cc(S(=O)(=O)NCCc2ccccc2)ccc1F | 1.29% (inactive) | 
31 | COc1ccc2[nH]c3c(c2c1)CCN(C(=O)CCC1CCCC1)C3c1ccc(F)cc1 (centres undefined) | -6.55% (inactive) | 
32 | COc1ccc(Cc2nc3ccc(C(=O)NCc4ccccc4C)cc3o2)cc1 | 3.84% (inactive) | 
33 | Cc1nn(CC(=O)O)c(=O)c2cc3cc(F)ccc3n12 | 4.83% (inactive) | 
34 | CCCN(CCC)CCCNC(=O)Cn1cc2c(n1)-c1c(oc(C(=O)N3CCCC3)c1C)CC2 | -2.8% (inactive) | 
35 | Cn1nc(-c2ccccc2)c(-c2ccccc2)c(C(=O)Nc2ccc(S(N)(=O)=O)cc2)c1=O | 0.051% (inactive) | 
36 | CC1C(=O)Nc2ccc(S(=O)(=O)N3CCN(c4ccccc4F)CC3)cc2NC1=O (centres undefined) | 0.0144% (inactive) | 
37 | COc1cccc(N(CC(=O)NCCSc2ccccn2)S(C)(=O)=O)c1 | 0.808% (inactive) | 
38 | Cc1ccc2oc(C(=O)Nc3ccc(S(=O)(=O)N4CCCCCC4)cc3)cc(=O)c2c1 | 4.12% (inactive) | 
39 | Cc1cccc(CC(=O)N2CC(=O)Nc3ccc(F)cc3C2c2ccccc2)c1 (centres undefined) | -2.49% (inactive) | 
40 | O=C(CSc1oc(-c2ccco2)nc1S(=O)(=O)c1ccc(Cl)cc1)c1ccccc1 | -4.02% (inactive) | 
41 | COc1ccccc1C(=O)N/C(=C/c1ccco1)C(=O)Nc1ccc(C(=O)O)cc1 |  | 50.1 µM (active)
42 | CCn1c(NC(=O)c2ccccc2)c(-c2cccs2)c(=O)c2ccccc21 | 0.42% (inactive) | 
43 | COc1ccccc1N1CCN(c2ncnc3onc(-c4cccc(Cl)c4)c23)CC1 | -6.23% (inactive) | 
44 | CC(=O)N1CCCc2cc(S(=O)(=O)N3CCC(C(=O)NCc4ccc(F)cc4)CC3)ccc21 | 1.32% (inactive) | 
45 | CCn1c(SCC(=O)NCc2ccco2)nnc1-c1ccc(N)cc1 | 0.665% (inactive) | 
46 | COc1cc(NC(=O)c2noc3c2CSc2ccccc2-3)cc(OC)c1OC |  | 0.794 µM (active)
47 | CC[C@]1(c2ccccc2OC)C(=O)N(C(=O)OC)N1C(=O)OC |  | 31.6 µM (active)
48 | Cc1ccccc1-c1nnc(SCC(=O)NCc2ccc3c(c2)OCO3)n1C | -18.6% (inactive) | 
49 | Cc1c(Cl)cccc1NC(=S)NCc1ccc2c(c1)OCO2 | 3.48% (inactive) | 
50 | Cc1ccc(Cn2c(C)c3cnn(CC(=O)NCc4ccccn4)c(=O)c3c2C)cc1 |  | 35.5 µM (active)

Row | Structure (SMILES) | activity change, negative = inhibition | Potency
51 | O=C1C(=O)N(CCN2CCOCC2)C(c2cccc(Cl)c2)/C1=C(/O)c1ccc2c(c1)OCO2 (centres undefined) |  | 50.1 µM (active)
52 | CSc1ccccc1NC(=O)COC(=O)CCCOc1ccc(C)cc1 | -1.77% (inactive) | 
53 | CCOCCCNC(=O)c1c(NC(=O)Cc2coc3ccc(C)cc23)sc2c1CCC2 | 54% (inactive) | 
54 | O=C(CCCC(=O)N1CCN(c2cccc(Cl)c2)CC1)c1ccccc1 | 14.1% (inactive) | 
55 | COc1ccc(-c2cc(C(F)(F)F)nc(SCC(=O)N(C)Cc3ccccc3)n2)cc1OC | -0.774% (inactive) | 
56 | CCOc1ccc(S(=O)(=O)c2cn(Cc3ccccc3)c3ccc(OCC)cc3c2=O)cc1 | 2.33% (inactive) | 
57 | COc1cc2ccccc2cc1C(=O)Nc1cccc(-c2nc3ccccc3o2)c1 | -0.84% (inactive) | 
58 | COc1cccc(Nc2nc3ccccc3c3nncn23)c1 | 1.24% (inactive) | 
59 | Cc1oc(-c2ccccc2F)nc1CS(=O)CC(=O)NCCN1CCCCC1C (centres undefined) | 3.86% (inactive) | 
60 | CCc1cccc(NC(=O)CN(C)S(=O)(=O)c2ccc3[nH]c4c(c3c2)CCCC4)c1 | -3.12% (inactive) | 
61 | COc1cccc(CNc2nccn(-c3ccc(OC)c(OC)c3)c2=O)c1 | 10.1% (inactive) | 
62 | Cc1cc(=O)n2[nH]c(-c3cccc(Cl)c3)cc2n1 | 27.6% (inactive) | 
63 | CCOC(=O)c1c(C)oc2nc(C)nc(N(CC(C)C)CC(C)C)c12 | -0.372% (inactive) | 
64 | COc1ccc(NC(=O)C2CCN(c3ccc(Sc4ccc(C)cc4)nn3)CC2)c(OC)c1 | -1.89% (inactive) | 
65 | O=C(CSc1nc(Nc2ccc(F)c(F)c2)c2ccccc2n1)c1ccc(Cl)cc1 | -0.95% (inactive) | 
66 | O=C(COC(=O)CCC(=O)c1cccs1)NCc1ccco1 |  | 25.1 µM (active)
67 | COc1ccc2cc(CCl)c(Cl)nc2c1 |  | 31.6 µM (active)
68 | CC(=O)N1CCCc2ccc(NS(=O)(=O)c3ccc(F)cc3F)cc21 | -1.51% (inactive) | 
69 | COc1ccc(Cn2ccn(Cc3cccc(OC)c3)c(=O)c2=O)cc1 | -8.54% (inactive) | 
70 | COc1ccc(NC(=O)Cn2c(=O)n(CCC(C)C)c(=O)c3cccnc32)cc1Cl | 4.25% (inactive) | 
71 | CC(=O)c1ccc(NS(=O)(=O)c2ccc(-c3cc(C)no3)s2)cc1 | -8.37% (inactive) | 
72 | Cc1ccc(Cn2cc(CCC(=O)NCc3ccc(OC(C)C)cc3)c3ccccc32)cc1 | 11.8% (inactive) | 
73 | CCOC(=O)c1ccc2c(c1)N(Cc1cccc(OC)c1)C(=O)c1ccccc1S2(=O)=O | 26.6% (inactive) | 
74 | COC(=O)C1=C(C)NC2=C(C(=O)c3ccccc32)C1c1ccc(-c2ccc(C(=O)O)cc2)o1 (centres undefined) |  | 20 µM (active)
75 | CC(=O)Nc1ccc(NC(=O)CCCNC(=O)c2ccc(Cl)cc2)cc1 | -3.03% (inactive) | 

Row | Structure (SMILES) | activity change, negative = inhibition | Potency
76 | COc1ccc(OC)c(C(C)NC(=S)Nc2ccc(S(=O)(=O)Nc3ncccn3)cc2)c1 (centres undefined) | -24.2% (inactive) | 
77 | CCc1ccccc1NC(=O)CSc1nnc(-c2ccccc2)c(-c2ccccc2)n1 | 14.9% (inactive) | 
78 | O=C1[C@@H]2C(Cc3ccc(O)cc3)NC3(C(=O)Nc4ccc(F)cc43)[C@@H]2C(=O)N1c1ccc(F)cc1 (some centres undefined) | -9.3% (inactive) | 
79 | COc1cc(C)ccc1OCCSc1nc2ccc(NC(=O)c3ccc(C)cc3)cc2s1 | -0.0299% (inactive) | 
80 | Brc1ccc(CSc2ccc(-c3ccco3)nn2)cc1 |  | 17.8 µM (active)
81 | CCOC(=O)c1c(-c2ccccc2)oc2ccc(OCC(=O)NN)cc12 | -0.0748% (inactive) | 
82 | CC(C)c1ccc2oc(-c3cc(NC(=O)c4cccs4)ccc3Cl)nc2c1 | -0.467% (inactive) | 
83 | Cc1ccc(C2c3[nH]c4ccccc4c3CCN2C(=O)c2cccc(C)c2)cc1 (centres undefined) | 5.12% (inactive) | 
84 | Cc1ccc(NNC(=O)C2CCC2)cc1C |  | 56.2 µM (active)
85 | O=C(/C=C/NNC(=O)c1cccc(Br)c1)c1ccccc1 | 0% (inactive) | 
86 | Cc1nnc(N2CCC(C(=O)Nc3ccc(F)cc3)CC2)c2nn(-c3ccc(Cl)cc3)c(C)c12 | 0.308% (inactive) | 
87 | CCOc1ccccc1NC(=O)C1CCCN(S(=O)(=O)c2cn(C)cn2)C1 (centres undefined) | 1.19% (inactive) | 
88 | Cc1ccc(C)c(NC(=O)Cn2ccn(-c3ccc(F)cc3)c(=O)c2=O)c1 | 5.65% (inactive) | 
89 | O=C(N/N=C/C=C/c1ccco1)c1cccs1 |  | 3.55 µM (active)
90 | O=C(Cc1ccccc1)Nc1cccc(C(=O)N/N=C/c2ccco2)c1 | 2.24% (inactive) | 
91 | Cc1ccc(C)c(S(=O)(=O)n2cnc3ccccc32)c1 | 5.84% (inactive) | 
92 | Cc1cccc(N(Cc2ccccc2)C(=O)c2ccccc2F)c1 | -1.12% (inactive) | 
93 | CCN(CC)P(=O)(/C(Cl)=C\Nc1c(C)n(C)n(-c2ccccc2)c1=O)N(CC)CC |  | 89.1 µM (active)
94 | CC(C)(C)c1ccc(C(=O)NNC(=O)Cc2ccccc2)cc1 | 4.42% (inactive) | 
95 | O=C(Cn1c[n+](CC(=O)c2ccc([N+](=O)[O-])cc2)cn1)c1ccc([N+](=O)[O-])cc1 |  | 10 µM (active) and 44.7 µM (active)
96 | Cn1c(=O)n(Cc2c(F)cccc2Cl)c(=O)c2c1nc1n2CCN1c1ccc(F)cc1 | 12.7% (inactive) | 
97 | COc1ccc(C(=O)COC(=O)CCCC(=O)Nc2cc(C(F)(F)F)ccc2Cl)cc1 | -11.9% (inactive) | 
98 | COc1ccc(OC)c(CNC(=O)c2c3c(nc4ccccc24)C(=O)N(C2CCCCC2)C3)c1 | 4.02% (inactive) | 
99 | CCOC(=O)c1ccccc1NC(=S)N1CCC(C(N)=O)CC1 | 3.23% (inactive) | 
